Test results reported in PubChem BioAssay AID1159580 (chemical genetic matrix, 2015).
The campaign covered roughly 5,500 compounds. About 2,000 (36%) were called active. Not shown: some 18% with an inconclusive outcome. Some of the results follow. Values without a mark were called inactive. No stated cut-off is given here; in the data, active means normalized growth mostly below about 0.91 (no sharp cut-off); inconclusive means no clear call, values can overlap the other calls; inactive means mostly above about 0.92.

Test: chemical genetic growth profiling, strain panel (AID 1159580);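 further: tested at 20 µM; growth read once vehicle control cultures reached saturation at 30 °C; 1 = growth at the plate median or of vehicle wells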
Settings: S. cerevisiae deletion strains, growth OD
[1] = locus YAL013W, strain DEP1, stronger effect = lower value
[2] = locus YBR229C, strain ROT2, stronger effect = lower value
[3] = locus YDL101C, strain DUN1, stronger effect = lower value
[4] = locus YDR150W, strain NUM1, stronger effect = lower value
[5] = locus YEL061C, strain CIN8, stronger effect = lower value
[6] = locus YGR078C, strain PAC10, stronger effect = lower value
[7] = locus YGR229C, strain SMI1, stronger effect = lower value
[8] = locus YHR030C, strain SLT2, stronger effect = lower value
[9] = locus YHR087W, strain rtc3, stronger effect = lower value
[10] = locus YJR043C, strain POL32, stronger effect = lower value
[11] = locus YJR075W, strain HOC1, stronger effect = lower value
[12] = locus YLR039C, strain RIC1, stronger effect = lower value
[13] = locus YLR058C, strain SHM2 (second series), stronger effect = lower value
[14] = locus YLR085C, strain ARP6, stronger effect = lower value
[15] = locus YLR262C, strain YPT6, stronger effect = lower value
[16] = locus YML094W, strain GIM5, stronger effect = lower value
[17] = locus YMR219W, strain ESC1, stronger effect = lower value
[18] = locus YMR263W, strain SAP30, stronger effect = lower value
[19] = locus YMR307W, strain GAS1, stronger effect = lower value
[20] = locus YNL153C, strain GIM3, stronger effect = lower value
[21] = locus YNL298W, strain CLA4 (second series), stronger effect = lower value
[22] = locus YNL322C, strain KRE1, stronger effect = lower value
[23] = locus YNR030W, strain Alg12, stronger effect = lower value
[24] = locus YOL006C, strain TOP1, stronger effect = lower value
[25] = locus YPL055C, strain LGE1, stronger effect = lower value
[26] = locus YPL241C, strain CIN2, stronger effect = lower value
[27] = locus YPR135W, strain CTF4, stronger effect = lower value
[28] = locus YJL187C, strain SWE1, stronger effect = lower value

`Brc1ccc(-c2ccn[nH]2)s1` showed a normalized growth [1] of 0.978, a normalized growth [2] of 0.966 and a normalized growth [3] of 0.971. For the same compound, the normalized growth [4] was 1.02, the normalized growth [5] was 0.938 and the normalized growth [6] was 0.973. For the same compound, the normalized growth [7] was 0.955, the normalized growth [8] was 0.938 and the normalized growth [9] was 0.993. It also gave a normalized growth [10] of 1, a normalized growth [11] of 0.971 and a normalized growth (locus YKL190W, strain CNB1, stronger effect = lower value) of 0.949. The normalized growth [12] was 0.703 (active), the normalized growth [13] was 0.963 and the normalized growth [14] was 0.721 (active). The normalized growth [15] was 0.67 (active), the normalized growth [16] was 0.886 and the normalized growth [17] was 0.968. It also gave a normalized growth [18] of 1.02, a normalized growth [19] of 0.953 and a normalized growth (locus YNL128W, strain TEP1, stronger effect = lower value) of 0.94. The normalized growth [20] was 0.906 (active), the normalized growth [21] was 0.936 and the normalized growth [22] was 0.97. The normalized growth [23] was 0.939, the normalized growth [24] was 0.715 (active) and the normalized growth [25] was 1.07. The normalized growth [26] was 0.525 (active) and the normalized growth [27] was 0.789.

Work on `CN(C)C=Nc1nnc(SCc2ccc(C(=O)Oc3ccc(F)cc3F)cc2)s1` yielded a normalized growth [1] of 0.989, a normalized growth [2] of 1.05 and a normalized growth [3] of 1.02. It also gave a normalized growth [4] of 0.939, a normalized growth [5] of 1.01 and a normalized growth [6] of 1.01. It also gave a normalized growth [7] of 1.01, a normalized growth [8] of 0.931 and a normalized growth [9] of 1.02. For the same compound, the normalized growth [28] was 1.01, the normalized growth [10] was 0.949 and the normalized growth [11] was 1.03. The normalized growth [12] was 1.08, the normalized growth [13] was 1.01 and the normalized growth [14] was 0.919. The normalized growth [15] was 1.04, the normalized growth [16] was 0.973 and the normalized growth [17] was 1.01. The normalized growth [18] was 0.924, the normalized growth [19] was 0.915 and the normalized growth [20] was 1.02. For the same compound, the normalized growth [21] was 1, the normalized growth [22] was 1.03 and the normalized growth [23] was 0.989. It also gave a normalized growth [24] of 1.07, a normalized growth [25] of 0.855 and a normalized growth [26] of 0.996. For the same compound, the normalized growth [27] was 0.926.

`CN(C)C=Nc1nnc(Sc2nc3c(Cl)cc(Cl)cc3s2)s1` showed a normalized growth (locus YAR019C, strain CDC15, stronger effect = lower value) of 0.959, a normalized growth (locus YBL105C, strain PKC1, stronger effect = lower value) of 0.969 and a normalized growth (locus YBR135W, strain CKS1, stronger effect = lower value) of 0.973. The normalized growth (locus YBR136W, strain MEC1, stronger effect = lower value) was 0.968, the normalized growth (locus YBR160W, strain CDC28, stronger effect = lower value) was 0.977 and the normalized growth (locus YDL017W, strain CDC7, stronger effect = lower value) was 0.976. The normalized growth (locus YDL028C, strain MPS1, stronger effect = lower value) was 0.975, the normalized growth [3] was 0.972 and the normalized growth (locus YDL108W, strain KIN28, stronger effect = lower value) was 0.976. It also gave a normalized growth (locus YDL132W, strain cdc53, stronger effect = lower value) of 0.964, a normalized growth (locus YDL214C, strain PRR2, stronger effect = lower value) of 0.97 and a normalized growth (locus YDR052C, strain DBF4, stronger effect = lower value) of 0.972. For the same compound, the normalized growth (locus YDR054C, strain cdc34, stronger effect = lower value) was 0.954, the normalized growth (locus YDR226W, strain ADK1, stronger effect = lower value) was 0.961 and the normalized growth (locus YDR477W, strain SNF1, stronger effect = lower value) was 0.944. For the same compound, the normalized growth (locus YER123W, strain YCK3, stronger effect = lower value) was 0.953, the normalized growth (locus YER133W, strain GLC7, stronger effect = lower value) was 0.925 and the normalized growth (locus YFL009W, strain cdc4, stronger effect = lower value) was 0.963. For the same compound, the normalized growth (locus YFL029C, strain CAK1, stronger effect = lower value) was 0.959, the normalized growth (locus YFR003C, strain YPI1, stronger effect = lower value) was 0.973 and the normalized growth (locus YFR019W, strain FAB1, stronger effect = lower value) was 0.975. The normalized growth (locus YFR028C, strain CDC14, stronger effect = lower value) was 0.969, the normalized growth (locus YGR040W, strain KSS1, stronger effect = lower value) was 0.943 and the normalized growth (locus YGR052W, strain FMP48, stronger effect = lower value) was 1. For the same compound, the normalized growth (locus YGR092W, strain DBF2, stronger effect = lower value) was 0.929, the normalized growth [8] was 1.11 and the normalized growth (locus YHR079C, strain IRE1, stronger effect = lower value) was 0.946. For the same compound, the normalized growth (locus YHR082C, strain KSP1, stronger effect = lower value) was 1.07, the normalized growth (locus YHR205W, strain SCH9, stronger effect = lower value) was 1.01 and the normalized growth (locus YIL147C, strain SLN1, stronger effect = lower value) was 0.964. It also gave a normalized growth (locus YJL095W, strain BCK1, stronger effect = lower value) of 0.937, a normalized growth (locus YJL128C, strain PBS2, stronger effect = lower value) of 0.944 and a normalized growth (locus YJL157C, strain FAR1, stronger effect = lower value) of 0.941. It also gave a normalized growth (locus YJR016C, strain ILV3, stronger effect = lower value) of 0.967, a normalized growth (locus YJR066W, strain TOR1 (second series), stronger effect = lower value) of 0.924 and a normalized growth (locus YJR066W, strain TOR1, stronger effect = lower value) of 1.01. For the same compound, the normalized growth (locus YKL048C, strain ELM1, stronger effect = lower value) was 1.01, the normalized growth (locus YKL067W, strain YNK1, stronger effect = lower value) was 0.958 and the normalized growth (locus YKL101W, strain HSL1, stronger effect = lower value) was 1.01. For the same compound, the normalized growth (locus YKL193C, strain SDS22, stronger effect = lower value) was 0.968, the normalized growth (locus YKL203C, strain TOR2, stronger effect = lower value) was 0.96 and the normalized growth (locus YLR113W, strain HOG1, stronger effect = lower value) was 0.964. For the same compound, the normalized growth (locus YLR133W, strain CKI1, stronger effect = lower value) was 0.968, the normalized growth (locus YLR403W, strain SFP1, stronger effect = lower value) was 0.924 and the normalized growth (locus YML070W, strain DAK1, stronger effect = lower value) was 0.98. The normalized growth (locus YMR001C, strain CDC5, stronger effect = lower value) was 0.969, the normalized growth (locus YMR205C, strain PFK2 (second series), stronger effect = lower value) was 0.99 and the normalized growth (locus YMR277W, strain FCP1, stronger effect = lower value) was 0.962. For the same compound, the normalized growth (locus YNL006W, strain LST8, stronger effect = lower value) was 0.969, the normalized growth (locus YNL020C, strain ARK1, stronger effect = lower value) was 0.966 and the normalized growth (locus YNL161W, strain CBK1, stronger effect = lower value) was 0.967. For the same compound, the normalized growth (locus YNL183C, strain NPR1, stronger effect = lower value) was 0.995, the normalized growth (locus YNL207W, strain RIO2, stronger effect = lower value) was 0.959 and the normalized growth (locus YNL222W, strain SSU72, stronger effect = lower value) was 0.97. For the same compound, the normalized growth (locus YNL307C, strain MCK1 (second series), stronger effect = lower value) was 0.979, the normalized growth (locus YOL078W, strain AVO1, stronger effect = lower value) was 0.973 and the normalized growth (locus YOL136C, strain PFK27, stronger effect = lower value) was 0.984. It also gave a normalized growth (locus YOR061W, strain CKA2, stronger effect = lower value) of 0.944, a normalized growth (locus YOR119C, strain RIO1, stronger effect = lower value) of 1 and a normalized growth (locus YOR231W, strain MKK1, stronger effect = lower value) of 0.954. For the same compound, the normalized growth (locus YOR329C, strain SCD5, stronger effect = lower value) was 0.968, the normalized growth (locus YPL031C, strain PHO85, stronger effect = lower value) was 0.9 and the normalized growth (locus YPL153C, strain RAD53, stronger effect = lower value) was 0.913. The normalized growth (locus YPL204W, strain HRR25, stronger effect = lower value) was 0.903, the normalized growth (locus YPL209C, strain IPL1, stronger effect = lower value) was 0.975 and the normalized growth (locus YPL256C, strain CLN2, stronger effect = lower value) was 1.1. For the same compound, the normalized growth (locus YPR025C, strain CCL1, stronger effect = lower value) was 0.971, the normalized growth (locus YPR106W, strain ISR1, stronger effect = lower value) was 0.98 and the normalized growth (locus YPR111W, strain DBF20, stronger effect = lower value) was 0.957. The normalized growth (strain NNK1, stronger effect = lower value) was 0.974 and the normalized growth (strain TSCII, stronger effect = lower value) was 0.957.

For `CN(C)C=Nc1nnc(Sc2nc3cc(Cl)ccc3s2)s1`, the normalized growth [1] was 0.939, the normalized growth [2] was 0.958 and the normalized growth [3] was 0.977. It also gave a normalized growth [4] of 0.968, a normalized growth [5] of 0.93 and a normalized growth [6] of 0.983. For the same compound, the normalized growth [8] was 0.631 (active), the normalized growth [9] was 0.914 and the normalized growth [28] was 0.938. For the same compound, the normalized growth [10] was 0.966, the normalized growth [11] was 0.974 and the normalized growth [12] was 0.757 (active). For the same compound, the normalized growth [13] was 0.969, the normalized growth [14] was 0.707 (active) and the normalized growth [15] was 0.826. The normalized growth [16] was 0.909, the normalized growth [17] was 0.932 (active) and the normalized growth [18] was 0.957. It also gave a normalized growth [20] of 0.962, a normalized growth [21] of 0.887 and a normalized growth [22] of 0.987. The normalized growth [23] was 0.93, the normalized growth [24] was 0.71 (active) and the normalized growth [25] was 0.796 (active). The normalized growth [26] was 0.848 (active) and the normalized growth [27] was 0.698.
